Assay [1] in a line: compound effects on lung adenocarcinoma cell viability – A549, calcein-AM fluorescence, 48 h, basal, profiling panel (AID 1162). As to conditions: higher = more signal.
Assay [2] in a line: compound effects on differentiated 3T3-L1 adipocyte viability – cell-based, 3T3-L1 adipocytes, calcein-AM fluorescence, 48 h, basal, profiling panel (AID 1163). As to conditions: 3T3-L1 adipocytes viability, higher = more signal.
The nature of assay [3]: compound effects on hepatocellular carcinoma cell viability – HepG2, calcein-AM fluorescence, 48 h, basal, profiling panel (AID 1164). As to conditions: higher = more signal.
Assay [4] in a line: compound effects on multiple myeloma cell viability – MM1S, calcein-AM fluorescence, 48 h, basal, profiling panel (AID 1165). As to conditions: higher = more signal.
Assay [5] is described as follows: calcein-AM signal in unstimulated myeloma cells – cell-based, calcein-AM fluorescence, 48 h, PK04 Diversity Set, profiling panel (AID 1166).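 Note: cells grown under basal conditions without added stimulus.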 As to conditions: RPMI8226 myeloma viability, higher = more signal.
A short description of assay [6]: JC-1 mitochondrial signal, unstimulated HepG2 cells – cell-based, JC-1 fluorescence, 24 h, 100 nL compound, profiling panel (AID 1167). As to conditions: HepG2 mitochondrial potential, higher = more signal.
The nature of assay [7]: JC-1 mitochondrial signal, unstimulated adipocytes – cell-based, JC-1 fluorescence, 3T3-L1 adipocytes, 24 h, 100 nL compound, profiling panel (AID 1168). As to conditions: JC-1 mitochondrial fluorescence, higher = more signal, called active from +8 up or from −8 down.
The nature of assay [8]: JC-1 mitochondrial signal, unstimulated myeloma cells – cell-based, JC-1 fluorescence, RPMI8226, 24 h, 100 nL compound, profiling panel (AID 1169). As to conditions: JC-1 mitochondrial potential fluorescence, higher = more signal.
The nature of assay [9]: JC-1 mitochondrial signal, unstimulated MM1S myeloma – cell-based, JC-1 fluorescence, 24 h, 100 nL compound, profiling panel (AID 1170). As to conditions: MM1S mitochondrial potential, higher = more signal.
Assay [10] is described as follows: resazurin metabolic signal in A549 cells – cell-based, resazurin fluorescence, 24 h, PK04 Diversity Set, profiling panel (AID 1171). As to conditions: A549 viability, higher = more signal, called active from +8 up or from −8 down. (The colour change of resazurin is a common sign of viable cells or microbes.)

Active and inactive are the calls of the source.
Note: test concentration not given here.

Turning to `CCN(CC)c1ccc(N2CC=CC34O[C@@H]5/C=C\CCC(C)OC(=O)C5[C@H]3C(=O)N(CCCCCCO)[C@@H]4C2=O)cc1` (stereo not given in full), the z-score was 1.21 in [1]; -1.09 in [2]; 0.674 in assay [3]; 1.57 in assay [4]; 0.153 in assay [5]; 1.25 in assay [6]. Further, the z-score was -1.02 (inactive) in assay [7], 0.0282 in [8], 0.846 in [9] and 0.606 (inactive) in assay [10].

`O=C1C[C@@](C(=O)O)(c2ccc([N+](=O)[O-])cc2)[C@@H](c2ccc(CO)cc2I)N1CC12CC3CC(CC(C3)C1)C2`: the z-score in assay [1] is -1.27; in assay [2] it was -1.05; in assay [3], -4.72; in assay [4], -3.8; in assay [5], -4.35; in assay [6] it was -2.54. Moreover, the z-score is -1.28 (inactive) in assay [7], -0.811 in assay [8], -2.41 in [9] and -1.77 (inactive) in [10].

Turning to `Cc1ccc([C@H]2C(C(=O)O)=C[C@@H](C(C)C)N2S(=O)(=O)c2ccc(C)cc2)cc1`, the z-score was -0.828 in [1]; -0.762 in assay [2]; -0.639 in assay [3]; 0.0411 in assay [4]; -1.48 in assay [5]; -0.713 in assay [6]. In addition, the z-score in [7] was -0.385 (inactive); in assay [8], 0.59; in assay [9], -0.809; in [10], -0.194 (inactive).

On to `[N-]=[N+]=Nc1ccccc1[C@@H]1OC(c2ccc(OCCCO)cc2)=N[C@]1(CCS(=O)(=O)c1ccccc1)C(=O)N1CCCCC1`, for which the z-score in assay [1] was -0.564; in assay [2], -0.56; in assay [3] it was -0.0675; in assay [4], -0.92; in [5], -0.739; in assay [6] it was -0.827. Further, the z-score in assay [7] is 0.0238 (inactive); in assay [8] it was -0.881; in assay [9], -0.923; in [10], -0.127 (inactive).

Turning to `Cc1cccc(/C=C/C=O)c1`, the z-score in [1] was 0.175; in assay [2] it was -0.49; in assay [3] it was 0.486; in [4], -0.127; in assay [5], -0.46; in assay [6], 0.895. Moreover, the z-score in [7] is 0.898 (inactive); in assay [8] it was -0.691; in [9], -0.313; in assay [10], 0.0956 (inactive).

`CCCNC(=O)[C@@]1(C)c2ccccc2C(=O)N(Cc2cc(C(F)(F)F)cc(C(F)(F)F)c2)[C@H]1c1ccc(CO)cc1`: the z-score in assay [1] is -0.283; in [2], 0.531; in [3] it was 0.0751; in [4], 0.341; in [5], -1.23; in assay [6] it was 1.22. The z-score in assay [7] was -0.161 (inactive); in assay [8], -0.0935; in [9], -0.643; in [10], 1.27 (inactive).

As to `C=CCCN(CC#C[C@H]1Oc2ccccc2S(=O)(=O)N2CCC[C@@H]12)S(=O)(=O)c1ccc(C)cc1`, the z-score in assay [1] was 0.436; in [2], -0.257; in assay [3], -0.383; in assay [4] it was -3.21; in assay [5], -1.77; in assay [6] it was 0.825. For the same compound, the z-score in [7] is -0.184 (inactive); in [8], -0.972; in [9], -1.5; in assay [10] it was 0.967 (inactive).

Take `O=C1O[C@@H](c2ccccc2)[C@@H](c2ccccc2)N2[C@@H](c3ccc(O)cc3)[C@]3(C(=O)Nc4ccccc43)[C@@H](C(=O)NC[C@H](O)c3ccccc3)[C@H]12`: the z-score is 0.0061 in [1]; 0.874 in assay [2]; -0.121 in assay [3]; -0.0487 in [4]; -1.08 in assay [5]; -1.5 in assay [6]. The z-score in [7] was -0.377 (inactive); in assay [8] it was -0.774; in assay [9] it was 0.32; in assay [10], 0.314 (inactive).

For `CC(=O)n1cc(C(O)C2C=CC3C(=O)N(c4ccccc4)C(=O)C3N2Nc2ccc(C#N)cc2)c2ccccc21` (stereo not given), the z-score in [1] was 1.38; in [2], -0.876; in assay [3], 0.52; in [4] it was 0.245; in assay [5] it was -0.434; in assay [6], -1.04. For the same compound, the z-score is -0.855 (inactive) in assay [7], 0.423 in assay [8], -0.488 in [9] and 1.52 (inactive) in [10].

As for `CN1C(=O)C2C(C1=O)C1C=C(c3ccc(CO)cc3)C2C(C2CC2)N1Cc1cc2c(cc1Br)OCO2` (stereo not given), the z-score in assay [1] is 0.302; in [2], 0.575; in assay [3], 1.81; in assay [4], -0.387; in assay [5], -1.75; in assay [6], 3.74. For the same compound, the z-score was 0.673 (inactive) in assay [7], -0.73 in assay [8], -0.565 in assay [9] and -1.84 (inactive) in assay [10].

Consider `COCC1=C([C@H](O)CCc2ccccc2)[C@H](CO)[C@@H]2C(=O)N(Cc3ccccc3)C(=O)[C@@H]2C1`, for which the z-score is 0.883 in [1]; 0.709 in assay [2]; 0.984 in assay [3]; 0.418 in [4]; 0.438 in assay [5]; 0.592 in assay [6]. For the same compound, the z-score in assay [7] is 0.424 (inactive); in [8], 0.469; in [9], -1.37; in [10], 0.859 (inactive).

Regarding `CCN(CC)c1ccc(N2CC=CC34O[C@@H]5C=CCOC(=O)[C@@H]5[C@H]3C(=O)N(CCCCCO)[C@@H]4C2=O)cc1` (stereo not given in full), the z-score in assay [1] is -0.46; in assay [2], 1.1; in assay [3], -0.0753; in [4], -0.0913; in assay [5], 0.199; in [6], 0.497. Further, the z-score was 0.876 (inactive) in assay [7], 0.0564 in assay [8], 1.65 in [9] and -0.0833 (inactive) in assay [10].

As to `COC(=O)[C@@]1(Cc2ccc(OC)cc2)[C@H]2c3cc(C(=O)N4CCCC4)n(C[C@H](O)CO)c3C[C@H]2CN1C(=O)c1ccccc1`, the z-score in assay [1] is -0.892; in assay [2], -0.113; in [3], 0.255; in assay [4] it was -1.05; in assay [5] it was 0.197; in [6], 1.76. The z-score in assay [7] was 0.585 (inactive); in assay [8], 0.933; in [9], -1.03; in assay [10], 0.336 (inactive).

On to `CCOC(=O)C1=C[C@@H](C(C)(C)C)N(S(=O)(=O)c2ccc(C)cc2)[C@H]1c1ccc(Cl)c(Cl)c1`, for which the z-score is -0.292 in [1]; -0.257 in [2]; -1.36 in assay [3]; -0.266 in assay [4]; -0.986 in assay [5]; 4.44 in [6]. Also, the z-score is -1.66 (inactive) in assay [7], -0.981 in assay [8], -1.33 in assay [9] and -2.26 (inactive) in assay [10].

The record behind these values is PubChem BioAssay.
